A short description of test [1]: Cell Viability - Hek293 (AID 427;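 active = compounds whose dose-response curve shows a full or clear partial loss of cell viability, called from curve shape rather than a numeric limit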;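 note: potency is the fitted concentration of half-maximal effect; cells exposed to compound for 40 hours at 37 °C before reading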). As to conditions: qHTS. The gist of the method: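 HEK293 cells in complete medium were exposed to compound for 40 hr at 37 °C, then cellular ATP was read by CellTiter-Glo luminescence. Data were normalized to DMSO (basal) and 100 uM tamoxifen (100% inhibition), and AC50 came from Hill fits.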
Test [2] can be described thus: Cell Viability - N2a (AID 540).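 Note: plate controls were DMSO alone for no effect and tamoxifen control for full effect; nearly all actives have a fitted effect of over 45% in size.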 As to conditions: N2a mouse neuroblastoma cell viability; activity change, negative = cytotoxicity: at 92.2 µM (top of the series). The gist of the method:
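Cytotoxicity was scored as loss of cellular ATP in N2a cells, a mouse neuroblastoma line. Compounds are applied in a qHTS concentration series for 40 hr at 37 °C.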

Test [3] in a line: Cell Viability - H-4-II-E (AID 543). Note: % is set by controls: 0 for no effect and ±100 for the full control effect; nearly all actives have a fitted effect of over 35% in size. As to conditions: H-4-II-E rat hepatoma viability; series mostly up to 92.2 µM. The gist of the method:
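Cells seeded at 1500 per well and rested 5 hr; compounds added; 40 hr incubation at 37 °C; CellTiter-Glo added, 20 min at room temperature; luminescence read. Hill-equation fits gave AC50.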

A short description of test [4]: Cell Viability - SH-SY5Y (AID 544).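 Note: 0% = DMSO alone and -100% = 100 µM tamoxifen; nearly all actives have a fitted effect of over 55% in size.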 As to conditions: SH-SY5Y neuroblastoma cell viability; viability change, negative = cytotoxic: at 92.2 µM (top of the series). The gist of the method: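 Cells were plated at 1500 per well and allowed 5 hr at 37 °C. Compounds were added across a concentration range and incubated 40 hr at 37 °C. CellTiter-Glo was added for 20 min at room temperature before luminescence reading.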

Test [5] is described as follows: Cell Viability - Renal Proximal Tubule (AID 545).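 Note: 0% = DMSO only and -100% = 100 µM tamoxifen; nearly all actives have a fitted effect of over 40% in size.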 As to conditions: renal proximal tubule cells viability, primary cells of rat origin; activity change, negative = cytotoxicity: at 91.7 µM (top of the series). The gist of the method: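 Luminescent ATP signal (CellTiter-Glo) served as the viability read-out after 40 hr compound exposure of freshly isolated rat proximal tubule cells at 37 °C. Concentration-dependent ATP loss was fitted with the Hill equation to give AC50.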

Test [6] in a line: MultiTox-Fluor Cytotoxicity Assay - LYMP1-002 - Dead Cells (AID 960).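 Note: cells exposed to compound for 16 h at 37 °C; 0% = DMSO and 100% = tetraoctylammonium bromide; nearly all actives have a fitted effect of over 60% in size.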 As to conditions: LYMP1-002 lymphoblastoid cells, dead-cell protease fluorescence; series mostly up to 46.1 µM. The gist of the method:
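Cells were plated, rested 5 hr, then treated with compound dilution series for 16 hr at 37 C. After adding substrate reagent and 60 min at room temperature, dead-cell protease fluorescence gave concentration-response curves fitted by the Hill equation.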

Test [7] can be described thus: Cell Viability - LYMP2-004 (AID 966).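 Note: plate controls were DMSO only for no effect and tetraoctylammonium bromide control for full effect; nearly all actives have a fitted effect of over 65% in size.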 The following applies: LYMP2-004 lymphoblastoid cell viability, qHTS; series mostly up to 92.2 µM. The gist of the method:
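qHTS cytotoxicity: human lymphoblastoid line, 24 hr compound treatment, 37 C, complete medium. Viability read as cellular ATP via luciferase luminescence; tetraoctylammonium bromide served as positive control.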

A short description of test [8]: Cell Viability - LYMP2-005 (AID 967).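 Note: cells exposed to compound for 24 h at 37 °C; plate controls were DMSO only for no effect and 92 µM tetraoctylammonium bromide control for full effect.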 The following applies: LYMP2-005 lymphoblastoid cell viability; series mostly up to 92.2 µM. The gist of the method:
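Acute cytotoxicity is scored as a concentration-dependent drop in intracellular ATP in human lymphoblastoid LYMP2-005 cells after 24 h compound treatment. ATP is quantified by luciferase luminescence, and AC50 is derived by Hill-equation modelling.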

Test [9] is described as follows: Cell Viability - LYMP2-009 (AID 968).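 Note: cells exposed to compound for 24 h at 37 °C; 0% = DMSO alone and the full-kill end = tetraoctylammonium bromide at 92 µM; nearly all actives have a fitted effect of over 55% in size.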 As to conditions: LYMP2-009 lymphoblastoid cell viability; series mostly up to 92.2 µM.
The nature of test [10]: Cell Viability - LYMP2-015 (AID 971).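 Note: 0% = DMSO only and full effect = 92 µM tetraoctylammonium bromide; nearly all actives have a fitted effect of over 55% in size.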 The following applies: LYMP2-015 lymphoblastoid cell viability; series mostly up to 92.2 µM. The gist of the method: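 Cells are seeded at 2500 per well and incubated 5 hr at 37 C. Compounds are added across a concentration series for 24 hr at 37 C. CellTiter-Glo is added, and luminescence is read after 30 min at room temperature.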
Test [11] is described as follows: Cell Viability - LYMP2-017 (AID 972).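 Note: cells exposed to compound for 24 hours at 37 °C; % is set by controls: 0 for no effect and ±100 for the full control effect; nearly all actives have a fitted effect of over 55% in size.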 As to conditions: LYMP2-017 lymphoblastoid cell viability; series mostly up to 92.2 µM. The gist of the method:
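Cytotoxicity is scored as a concentration-dependent drop in cellular ATP in a human lymphoblastoid line after 24 hr treatment at 37 C. Values are AC50s from Hill-equation modelling.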

Test [12] is described as follows: Cell Viability - LYMP2-006 (AID 978).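 Note: cells exposed to compound for 24 hours; % is set by controls: 0 for no effect and ±100 for the full control effect; nearly all actives have a fitted effect of over 60% in size.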 The following applies: LYMP2-006 lymphoblastoid cell viability, qHTS; series mostly up to 92.2 µM. The gist of the method: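 Cells are seeded at 2500 per well and rested 5 hr at 37 C. Compounds are added across a concentration series for 24 hr at 37 C, after which ATP is quantified by luciferase luminescence.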
Test [13] in a line: Cell Viability - LYMP2-010 (AID 981). As to conditions: LYMP2-010 lymphoblastoid cell viability, qHTS; series mostly up to 92.2 µM. The gist of the method:
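Steps: seed 2500 LYMP2-010 cells per well; incubate 5 hr at 37 C; add compound; incubate 24 hr at 37 C; add CellTiter-Glo, wait 30 min at room temperature; read luminescence. Concentration-response fitted to Hill equation for AC50.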

Test [14] is described as follows: qHTS assay for small molecule agonists of retinoid X receptor alpha signaling (AID 588544; calls by dose curve). As to conditions: HEK293T RXRa-UAS-bla, beta-lactamase reporter, 18 h; 530 nm emission.
The target in test [15] is Retinoic acid receptor RXR-alpha (Homo sapiens) (UniProt P19793). Described as above. As to conditions: HEK293T RXRa-UAS-bla, beta-lactamase reporter, 18 h; series mostly up to 76.7 µM.
Test [16] addresses Thyroid hormone receptor beta (Homo sapiens) (UniProt P10828). Put plainly: qHTS assay for small molecule agonists of thyroid hormone receptor beta signaling (AID 588545; calls by dose curve;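 note: 0% = DMSO only and 100% = 10 nM T3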). The following applies: TR-UAS-bla GripTite HEK 293, beta-lactamase ratio, agonist mode, 18 h; series mostly up to 76.7 µM. The gist of the method: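 Beta-lactamase reporter activity under TR response element control is measured in HEK 293 cells after 18 hrs compound exposure. Signal is ratiometric CCF4 fluorescence, 460/530 nm.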

Test [17] in a line: qHTS assay for small molecule disruptors of the mitochondrial membrane potential - 1 hr assay (AID 651754; calls by dose curve; note: % is set by controls: 0 for no effect and ±100 for the full control effect; nearly all actives have a fitted effect of over 35% in size). As to conditions: series mostly up to 92.2 µM. The gist of the method: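 Loss of mitochondrial potential shifts the cationic dye from red mitochondrial aggregates to green cytoplasmic monomers. Cells (HepG2) are treated with compound for 1 hr before a 30 min dye incubation at 37C.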

The nature of test [18]: qHTS assay for small molecule disruptors of the mitochondrial membrane potential - 5 hr assay (AID 651755; calls by dose curve; note: % is set by controls: 0 for no effect and ±100 for the full control effect; nearly all actives have a fitted effect of over 40% in size). The following applies: JC-1-type ratio dye; series mostly up to 92.2 µM. The gist of the method:
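Seed HepG2 overnight, add compound, incubate 5 hr at 37C and 5% CO2, stain 30 min with Mito-MPS, then measure monomer (490/535 nm) and aggregate (540/590 nm) fluorescence.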

Test [19] in a line: qHTS assay for small molecule agonists of the antioxidant response element (ARE) signaling pathway measured by Nrf2-dependant transcriptional activity (AID 720636; active = well fitted curve in the direction sought with a large enough effect in the repeat runs; an effect the other way counts as inactive or inconclusive;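 note: HepG2 cells with an ARE-driven luciferase reporter; % of control where 0% means no effect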). The following applies: ARE-luc HepG2, Nrf2 luciferase reporter, 16 h; series mostly up to 92.4 µM. The gist of the method:
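Nrf2-dependent transcription is measured in ARE-luc HepG2 cells: compound is applied for 16 hr at 37 C after a 6 hr attachment period, and luciferase activity is quantified by luminescence using ONE-Glo.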

Test [20] concerns the target Nuclear receptor subfamily 1 group I member 2 (Rattus norvegicus) (UniProt Q9R1A7). Put plainly: qHTS assay for small molecule activators of the rat pregnane X receptor (rPXR) signaling pathway (AID 651751; call rule not given here; note: 0% is about no effect). The following applies: rPXR reporter cells, luciferase (One-Glo), 24 h.

Potency, activity change, negative = cytotoxicity and max response data for seven compounds are collected here from PubChem BioAssay (NCATS).

“And” between values parts separate entries of the source, which are not always exact repeats. Equal entries are not always repeated. Results filed as inconclusive are left out. The source made the active and inactive calls. Unless noted, calls come from the whole dose curve; as a rule, active = well fitted curve in the direction sought with a large enough effect; inconclusive = small, poorly fitted or top-dose-only effect, or another doubt; inactive = no such curve, though single readings can be large; an effect the other way counts as inactive or inconclusive.

Sequence of Nuclear receptor subfamily 1 group I member 2 (Rattus norvegicus) (Q9R1A7 whole entry, looked up): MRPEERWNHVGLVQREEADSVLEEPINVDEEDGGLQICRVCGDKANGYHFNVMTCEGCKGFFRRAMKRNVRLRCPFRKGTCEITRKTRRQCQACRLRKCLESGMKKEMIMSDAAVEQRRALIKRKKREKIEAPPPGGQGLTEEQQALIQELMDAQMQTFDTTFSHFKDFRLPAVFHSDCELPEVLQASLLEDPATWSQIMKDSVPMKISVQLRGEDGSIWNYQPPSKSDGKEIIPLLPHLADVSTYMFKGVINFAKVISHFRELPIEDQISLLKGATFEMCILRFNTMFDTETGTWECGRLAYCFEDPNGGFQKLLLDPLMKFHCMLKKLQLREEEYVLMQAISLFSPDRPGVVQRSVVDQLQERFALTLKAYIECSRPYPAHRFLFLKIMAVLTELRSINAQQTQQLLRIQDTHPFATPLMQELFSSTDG
Sequence of Thyroid hormone receptor beta (Homo sapiens) (P10828 whole entry, looked up): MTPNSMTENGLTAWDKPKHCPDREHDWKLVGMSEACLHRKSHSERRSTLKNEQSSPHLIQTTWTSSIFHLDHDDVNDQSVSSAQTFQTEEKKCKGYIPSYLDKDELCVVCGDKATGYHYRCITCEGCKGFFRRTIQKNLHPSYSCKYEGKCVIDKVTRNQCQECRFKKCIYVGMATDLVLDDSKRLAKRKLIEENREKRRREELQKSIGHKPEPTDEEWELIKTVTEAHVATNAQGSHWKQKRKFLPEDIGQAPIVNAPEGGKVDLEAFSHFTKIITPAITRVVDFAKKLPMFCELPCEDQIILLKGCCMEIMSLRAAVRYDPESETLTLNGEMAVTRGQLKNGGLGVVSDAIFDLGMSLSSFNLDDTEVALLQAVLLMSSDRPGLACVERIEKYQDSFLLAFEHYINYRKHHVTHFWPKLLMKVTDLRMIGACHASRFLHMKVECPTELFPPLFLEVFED
Sequence of Retinoic acid receptor RXR-alpha (Homo sapiens) (P19793 whole entry, looked up): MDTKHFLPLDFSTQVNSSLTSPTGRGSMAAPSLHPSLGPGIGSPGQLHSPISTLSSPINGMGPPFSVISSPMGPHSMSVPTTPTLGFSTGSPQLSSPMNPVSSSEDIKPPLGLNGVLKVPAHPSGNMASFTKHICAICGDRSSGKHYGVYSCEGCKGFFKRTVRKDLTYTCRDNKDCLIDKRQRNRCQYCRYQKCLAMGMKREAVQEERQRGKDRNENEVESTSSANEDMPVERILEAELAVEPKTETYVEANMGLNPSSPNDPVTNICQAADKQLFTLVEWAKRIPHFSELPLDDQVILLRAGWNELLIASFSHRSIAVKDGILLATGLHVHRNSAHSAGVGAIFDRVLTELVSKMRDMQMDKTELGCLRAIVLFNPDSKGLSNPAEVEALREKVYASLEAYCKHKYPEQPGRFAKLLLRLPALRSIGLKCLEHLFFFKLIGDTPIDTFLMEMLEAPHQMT

Turning to `CC(C)S`, in [1], the Potency was > 92 µM (inactive). The activity change, negative = cytotoxicity in test [2] is -5.34% (inactive). Besides, the Potency result in test [3], in [4], in test [5], in test [6], in test [7] and in [8] was “inactive” each time. The Potency entry in test [9], in test [10], in [11], in test [12], in test [13] and in test [15] was “inactive” each time. The Potency entry in test [16], in test [17], in [18] and in [19] was “inactive” throughout. The figures for the max response in test [14] and in [20] were -9.69% and -6.45% (inactive), respectively.

As to `C[Si](C)(C)Cl`, the Potency in test [1] was > 92 µM (inactive). Besides, the activity change, negative = cytotoxicity in test [2] is -6.55% (inactive). Also, the Potency entry in test [3], in test [5], in [6], in test [7], in test [8] and in test [9] was “inactive” throughout. Besides, the Potency entry in test [10], in test [11], in test [12], in test [13], in test [15] and in test [16] was “inactive” in each case. In addition, the Potency result in test [17], in [18] and in test [19] was “inactive” each time. For the same compound, the results for the max response in [14] and in [20] were 8.09% and 1.16% (inactive), respectively.

Turning to `Cc1ccc2ccc3cccc4ccc1c2c34`, the Potency in test [1] is > 92 µM (inactive). Further, in test [2], the activity change, negative = cytotoxicity was -16.7% (inactive). For the same compound, the Potency result in test [3], in [4], in test [5], in [7], in test [8] and in test [9] was “inactive” in each case. Moreover, the Potency result in [10], in [11], in [12], in test [13], in test [15] and in test [16] was “inactive” throughout. In addition, the results for the max response in test [14] and in [20] were -15.6% and 10% (inactive), respectively.

As for `CCCCCCCCC1CO1` (stereo not drawn), the Potency in test [1] was > 92 µM (inactive). In addition, the activity change, negative = cytotoxicity in test [2] is -1.38% (inactive). Also, the Potency result in test [3], in test [4], in [5], in [6], in test [7] and in test [8] was “inactive” throughout. Moreover, the Potency result in test [9], in [10], in test [11], in test [12], in test [13] and in test [15] was “inactive” in each case. Also, the Potency result in test [16], in [17], in test [18] and in test [19] was “inactive” in each case. Moreover, the max response was -17.5% in test [14] and -2.96% (inactive) in test [20].

Regarding `c1cc2c3c(c1)ccc1cccc(c13)C2`, in test [1], the Potency was > 92 µM (inactive). Further, the activity change, negative = cytotoxicity in test [2] was 0.332% (inactive). The Potency entry in [3], in test [4], in test [5], in test [6], in [7] and in test [8] was “inactive” each time. The Potency entry in test [10], in test [11], in test [12], in [13], in test [15] and in test [16] was “inactive” in each case. For the same compound, the Potency result in test [17], in test [18] and in test [19] was “inactive” throughout. For the same compound, the figures for the max response in test [14] and in [20] were -13.6% and -0.774% (inactive), respectively.

In the case of `CC(C)OCC1CO1` (stereo not drawn), the Potency in test [1] was > 92 µM (inactive). In addition, the activity change, negative = cytotoxicity in test [2] is -7.39% (inactive). Moreover, the Potency entry in test [3], in [4], in [5], in test [7], in test [8] and in [9] was “inactive” throughout. Besides, the Potency result in test [10], in [11], in test [12], in test [13], in [15] and in test [16] was “inactive” each time. The Potency result in test [17], in test [18] and in test [19] was “inactive” in each case. The results for the max response in test [14] and in test [20] were -12.5% and 3.69% (inactive), respectively.

`Cc1ccc(S(N)(=O)=O)cc1`: in test [1], the Potency is > 92 µM (inactive). The activity change, negative = cytotoxicity in test [2] was -12.6% (inactive). The Potency result in [3], in test [4], in [5], in test [6], in test [7] and in [8] was “inactive” in each case. The Potency result in [9], in [10], in test [11], in test [12], in test [13] and in test [15] was “inactive” in each case. In addition, the Potency result in [16], in test [17], in [18] and in test [19] was “inactive” each time. Further, the max response in [14] was -3.23% and -4.03%; in test [20] it was -1.87% (inactive) and 3.62% (inactive).
